From PubChem BioAssay (NCI)
This is part of a sample that, as a whole, favours compounds with a hit. Of some 79,000 tested, about 15% had one in any assay. A number with no mark means an inactive call. The source made the active and inactive calls. No stated cut-off is given here; in the data, active means growth inhibition above about 70%; inactive means the rest.

What was measured:
[1] = NCI Yeast Anticancer Drug Screen. Data for the rad50 strain (AID 155);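 further: 0% = growth of vehicle-only cultures of the same strain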; conditions: S. cerevisiae rad50 strain growth inhibition, hits give high values
Outline: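 Growth of the mutant yeast was measured after compound exposure and referenced to vehicle-treated cultures.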

[2] = NCI Yeast Anticancer Drug Screen. Data for the mec2-1 strain (AID 157); conditions: S. cerevisiae mec2-1 strain, hits give high values
Outline: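 mec2-1 yeast strain, carrying an alteration in DNA damage repair or cell cycle control, was exposed to compounds; growth inhibition was measured relative to vehicle-treated controls.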

[3] = NCI Yeast Anticancer Drug Screen. Data for the sgs1 mgt1 strain (AID 161);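 further: 0% = growth of cultures given vehicle only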; conditions: S. cerevisiae sgs1 mgt1 strain, hits give high values
Outline: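 Growth of a repair-deficient yeast mutant was monitored after compound treatment and expressed as inhibition relative to vehicle-treated cultures.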

[4] = NCI Yeast Anticancer Drug Screen. Data for the cln2 rad14 strain (AID 165);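 further: 0% = growth equal to vehicle treated cultures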; conditions: S. cerevisiae cln2 rad14 strain, hits give high values
Outline: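 Yeast carrying cln2 and rad14 alterations (cell cycle control and DNA damage repair) were exposed to compounds. Growth inhibition was measured against vehicle-treated controls.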

[5] = NCI Yeast Anticancer Drug Screen. Data for the bub3 strain (AID 167); conditions: S. cerevisiae bub3 mutant strain, hits give high values
Outline: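 Whole-cell yeast assay. The mutant strain was incubated with compounds, and growth inhibition was determined by comparison with vehicle-treated cells.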

[6] = NCI Yeast Anticancer Drug Screen. Data for the mlh1 rad18 strain (AID 175); conditions: S. cerevisiae mlh1 rad18 strain growth inhibition, hits give high values
Outline: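 Growth inhibition of the yeast strain was measured after compound exposure and expressed relative to vehicle-treated controls. The strain carries defined defects in DNA damage repair.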

[7] = at 5.0 µM (retest, dose inferred, filed as 0.5)
[8] = at 50.0 µM (retest, dose inferred, filed as 5.0)

| Structure (SMILES) | growth inhibition [1, 7] [%] | growth inhibition [1, 8] | growth inhibition ([1]; at 50.0 µM) | growth inhibition [2, 7] [%] | growth inhibition [2, 8] | growth inhibition ([2]; at 50.0 µM) | growth inhibition [3, 7] [%] | growth inhibition [3, 8] | growth inhibition ([3]; at 50.0 µM) | growth inhibition [4, 7] [%] | growth inhibition [4, 8] | growth inhibition ([4]; at 50.0 µM) | growth inhibition [5, 7] [%] | growth inhibition [5, 8] | growth inhibition ([5]; at 50.0 µM) | growth inhibition [6, 7] [%] | growth inhibition [6, 8] | growth inhibition ([6]; at 50.0 µM) |
| --- | --- | --- | --- | --- | --- | --- | --- | --- | --- | --- | --- | --- | --- | --- | --- | --- | --- | --- |
| Cc1cc(Cl)cc2c1NC(=O)C2(O)C/C(=N/NC(=O)CC#N)c1cccc([N+](=O)[O-])c1 (configuration not stated) | 4 | 20% | 59.1% | -13 | 35% | 38.1% | -1 | -4% | 62.2% | -3 | 1% | 9.4% | 1 | 13% | 15.4% | 1 | -23% | 76.8% (active) |
| C[n+]1c(/C=C/c2ccc(Cl)cc2)sc2ccccc21 | -4 | 36% | 60.5% | -6 | 51% | 51.9% | -11 | 36% | 73% (active) | 1 | 28% | 75.2% (active) | -12 | 34% | 29.6% | 11 | 50% | 78.8% (active) |
| COC(=O)CCC(NC(=S)N/N=C(\C)c1cnc2ccccc2n1)C(=O)OC (configuration not stated) | 12 | 12% | 34.1% | 1 | 1% | 16.2% | -5 | -5% | 67.1% | 10 | 10% | 11.1% | 12 | 12% | 26.8% | 15 | 15% | 31.4% |
| O=S(=O)(Nc1ccccc1)c1ccccc1C#Cc1ccccc1 | -3 | 91% (active) | 89.8% (active) | -2 | 92% (active) | 79.2% (active) | 10 | 93% (active) | 86.9% (active) | -70 | 92% (active) | 74.3% (active) | 2 | 64% | 89.8% (active) | 3 | 95% (active) | 91.5% (active) |
| Cc1ccc(C(=O)/C=C/c2ccco2)c(C)c1 | -9 | -12% | 11.3% | -42 | 1% | 25.9% | -14 | 15% | 63.8% | -14 | 5% | 25.8% | 2 | 4% | 54.5% | -20 | 61% | 17.6% |
| CN(c1ccccc1)N(C)c1ccccc1 | -1 | 22% | 40.6% | -3 | -1% | -3.45% | -5 | -16% | -17.4% | 8 | 15% | -33.2% | 5 | 5% | -7.8% | 3 | 26% | 4% |
| CCCCCCCCCCCCCCCC1=NCCN1C | 14 | 99% (active) | 99.1% (active) | 9 | 100% (active) | 99.5% (active) | 29 | 99% (active) | 54.9% | 15 | 98% (active) | 96.5% (active) | 48 | 99% (active) | 99.3% (active) | 16 | 99% (active) | 98.9% (active) |
| C1=CC2OC1c1cc3ccccc3cc12 | 13 | 92% (active) | 87.5% (active) | 11 | 98% (active) | 96.5% (active) | 10 | 98% (active) | 89.9% (active) | 23 | 98% (active) | 95.6% (active) | 6 | 97% (active) | 95% (active) | 34 | 97% (active) | 95.2% (active) |
| COc1ccc2c(c1)CCC1OC(c3cccnc3)OC21 (configuration not stated) | -1 | 18% | 65.8% | -19 | -4% | 36.9% | -3 | 8% | 75.8% (active) | -5 | 11% | 55% | 10 | 25% | 30.6% | -10 | -15% | 70.9% (active) |
